The text below walks through data of PubChem BioAssay AID1946 (Johns Hopkins Ion Channel Center, 2009).

The structures appear in SMILES notation. The whole screen tested about 2,400 compounds, of which about 180 (7.5%) were called active.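 The calls were made as follows: active = readout below zero, meaning a drop past 3 SD under the dofetilide-free negative control mean; inactive = the rest.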 The sample as a whole holds a higher share of actives than the screen did.

Chain of Potassium voltage-gated channel subfamily KQT member 2 (Rattus norvegicus) (O88943 whole entry, looked up): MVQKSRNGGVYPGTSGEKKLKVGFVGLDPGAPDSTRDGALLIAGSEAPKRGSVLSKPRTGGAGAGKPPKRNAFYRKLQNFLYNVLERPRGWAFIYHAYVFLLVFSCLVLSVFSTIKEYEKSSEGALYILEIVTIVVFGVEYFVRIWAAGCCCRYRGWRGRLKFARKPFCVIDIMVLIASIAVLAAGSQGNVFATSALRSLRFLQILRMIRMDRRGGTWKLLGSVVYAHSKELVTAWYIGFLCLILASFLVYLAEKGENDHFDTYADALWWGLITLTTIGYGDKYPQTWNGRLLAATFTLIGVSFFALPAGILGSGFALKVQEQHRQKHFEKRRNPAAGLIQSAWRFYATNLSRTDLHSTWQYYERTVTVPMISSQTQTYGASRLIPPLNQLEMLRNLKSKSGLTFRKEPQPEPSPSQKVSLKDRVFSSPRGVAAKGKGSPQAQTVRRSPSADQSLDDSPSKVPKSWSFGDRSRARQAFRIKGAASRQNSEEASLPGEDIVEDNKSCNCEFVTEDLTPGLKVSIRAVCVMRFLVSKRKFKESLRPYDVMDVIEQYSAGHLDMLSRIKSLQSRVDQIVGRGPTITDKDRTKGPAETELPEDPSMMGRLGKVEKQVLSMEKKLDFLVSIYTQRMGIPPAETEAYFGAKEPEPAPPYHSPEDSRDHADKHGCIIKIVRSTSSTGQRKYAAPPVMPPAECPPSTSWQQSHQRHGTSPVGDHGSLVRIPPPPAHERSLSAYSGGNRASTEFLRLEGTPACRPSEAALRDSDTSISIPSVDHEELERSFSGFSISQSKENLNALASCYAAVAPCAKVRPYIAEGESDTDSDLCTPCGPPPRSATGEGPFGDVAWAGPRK

This test addresses Potassium voltage-gated channel subfamily KQT member 2 (Rattus norvegicus) (UniProt O88943). In words: rat KCNQ2 channel inhibition by compounds alone, confirmation, counter-screen for hERG block protector project, cell-based, CHO, FluxOR thallium flux (AID 1946). Particulars: CHO-KCNQ2 cells, FluxOR thallium flux fluorescence; at 10 µM; active compounds read low; zero marks the 3-SD hit cutoff. (In general: A counterscreen serves to expose hits that act by an unwanted route or on another target.)
Take `COc1ccc(C(=O)CC(=O)C(=O)Nc2ccc(C)cc2Cl)cc1`: the activity change vs negative control was 39.7% (inactive).

In the case of `COc1ccc(OC(=O)Cc2cccc3ccccc23)cc1`, the activity change vs negative control was 15.2% (inactive).

Turning to `O=C(COc1ccc(Br)cc1Br)NC(=S)N1CCCc2ccccc21`, the activity change vs negative control is -2.3% (active).

On to `CCn1nnnc1SCC(=O)N1c2ccccc2Sc2ccccc21`, for which the activity change vs negative control is 5.3% (inactive).

With `Cc1ccc(Cl)cc1NC(=O)COC(=O)c1ccccc1O`, the activity change vs negative control was 6.8% (inactive).

`CC(=O)c1c(N2CCN(Cc3ccccc3)CC2)[nH]c(-c2ccccc2)nc1=S`: the activity change vs negative control was 50.5% (inactive).

Take `C=CCn1c(SCc2ccc(C(=O)O)cc2)nc2sc(C)c(C)c2c1=O`: the activity change vs negative control was 68% (inactive).

As to `Cn1cc(/C=N/n2cnc3scc(-c4ccc(Cl)cc4)c3c2=O)c2ccccc21`, the activity change vs negative control is 9% (inactive).

Regarding `Cn1ncc2c(NNC(=O)Cc3ccccc3)ncnc21`, the activity change vs negative control was 15.1% (inactive).

Take `Cc1ccc(N=Cc2cc(Cl)cc(Cl)c2O)nc1`: the activity change vs negative control was 53.9% (inactive).

In the case of `O=C(NC(=S)Nc1ccccc1)c1ccc(Br)o1`, the activity change vs negative control is 34.7% (inactive).

As for `Cc1nnc(NC(=O)C2CCCN(S(=O)(=O)c3ccccc3C(F)(F)F)C2)s1` (stereo not given), the activity change vs negative control is 19.4% (inactive).

As to `Cc1cc(N2C(=O)C(O)=C(C(=O)c3cccs3)C2c2ccccc2)no1` (stereo not given), the activity change vs negative control is -1.4% (active).

Turning to `COc1cc(C2C(C#N)=C(N)Oc3c2ccc2ccccc32)ccc1OCC(=O)Nc1ccc(C)cc1` (stereo not given), the activity change vs negative control is -0.6% (active).

As for `C=CCn1c(O)c(N=NC(=S)Nc2ccc(OC)cc2)c2ccccc21`, the activity change vs negative control is 39.5% (inactive).

With `CS(=O)(=O)N(Cc1ccccc1)c1ccc(C(=O)Nc2ccc(C(N)=O)cc2)cc1`, the activity change vs negative control was 4.2% (inactive).

In the case of `CCCCn1c(N)c(C(=S)NC(=O)CC(C)(C)C)c(=O)n(C)c1=O`, the activity change vs negative control was 40.5% (inactive).

For the compound `COc1ccc(CC(=O)Nc2ccc(-c3noc(-c4ccccc4OC)n3)cc2)cc1`, the activity change vs negative control was 7% (inactive).

Regarding `O=C(NNC(=S)NC(=O)c1sc2ccccc2c1Cl)c1ccc(Cl)cc1`, the activity change vs negative control was 32.9% (inactive).

For the compound `COc1ccc(/C=C/C(=O)Nc2ccccc2C(=O)O)cc1`, the activity change vs negative control is 27.2% (inactive).

In the case of `Cc1[nH]n(-c2cccc3ccccc23)c(=O)c1/C=N/c1sc2c(c1C#N)CCC2`, the activity change vs negative control was 23.1% (inactive).

With `CCOc1ccc(N(CC)C(=O)COc2cc(=O)n(C)c3ccccc23)cc1`, the activity change vs negative control is -3.3% (active).

In the case of `S=c1nc(COc2ccccc2)[nH]c2ccccc12`, the activity change vs negative control is 159% (inactive).

Turning to `CCOc1ccc(C(=O)N/N=C/c2cc([N+](=O)[O-])cs2)cc1`, the activity change vs negative control was 5.6% (inactive).

Turning to `O=C(NC(=S)NCc1ccccc1)c1ccc(Br)o1`, the activity change vs negative control was 93.4% (inactive).

`O=C1C=C(Nc2cccc3cccnc23)c2ccccc2C1=O`: the activity change vs negative control is 14.9% (inactive).

Take `CCc1nnc(NC(=O)CSc2nc(-c3ccccc3)cc(-c3ccc(OC)cc3)c2C#N)s1`: the activity change vs negative control was 5.3% (inactive).

Turning to `O=C(NC(=S)Nc1nc2ccccc2s1)c1cccs1`, the activity change vs negative control is 38.4% (inactive).

Take `CCOC(=O)c1sc2ncnc(NCC(c3cccs3)N(C)C)c2c1C` (stereo not given): the activity change vs negative control was 61% (inactive).

Regarding `Cn1c(NNC(=O)C(c2ccccc2)c2ccccc2)cc(=O)n(C)c1=O`, the activity change vs negative control is 12.8% (inactive).

For `CC1=NN(c2ccccc2)C(=O)C1C(=O)c1ccc(Cl)cc1` (stereo not given), the activity change vs negative control is 28.9% (inactive).

Consider `O=C(COc1ccc(Cl)cc1)N1CCN(Cc2ccc3c(c2)OCO3)CC1`, for which the activity change vs negative control is 22.9% (inactive).

For the compound `CCOc1ccc(/C=C2\CCc3ccccc3C2=O)cc1`, the activity change vs negative control is 10.2% (inactive).

As to `COc1ccc(NS(=O)(=O)c2ccc3ccccc3c2)c2ncccc12`, the activity change vs negative control was 2% (inactive).

Turning to `COc1cccc2cc(-c3nc4ccccc4[nH]3)c(=O)oc12`, the activity change vs negative control is -9.4% (active).

`O=C(NNc1nc2c(F)cccc2s1)c1cc(=O)c2ccccc2o1`: the activity change vs negative control is 4.5% (inactive).

For `Cc1ccc(C(C(=O)NC(C)(C)C)N(Cc2cccnc2)C(=O)C(=O)NC2CCCCC2)o1` (stereo not given), the activity change vs negative control is 14.9% (inactive).

For `O=C(N=Nc1c(O)[nH]c2ccc([N+](=O)[O-])cc12)c1cc(-c2ccccc2Cl)nc2ccccc12`, the activity change vs negative control was 3.8% (inactive).

`S=c1[nH]c2ccc(Cl)cc2s1`: the activity change vs negative control is 115% (inactive).

As for `S=c1nn[nH]n1C12CC3CC(CC(C3)C1)C2`, the activity change vs negative control was 36.2% (inactive).

`Cn1c(=O)c(Sc2ccccc2)c(O)c2ccccc21`: the activity change vs negative control was 23.4% (inactive).

`CC(/C=C1\SC(=S)N(NS(=O)(=O)c2ccc(C)cc2)C1=O)=C\c1ccccc1`: the activity change vs negative control is 32.4% (inactive).

On to `COc1cccc(OCC(=O)NNC(=O)C(=O)Nc2ccc(OC)cc2OC)c1`, for which the activity change vs negative control was 43.2% (inactive).

Take `CC(=O)c1ccc(S(=O)(=O)NCc2ccc(C(=O)N(C)CC(=O)Nc3cccc(F)c3)cc2)cc1`: the activity change vs negative control is 5.5% (inactive).

In the case of `Cc1ccc(C(C#N)c2ccc3c(C(F)(F)F)cc(C(F)(F)F)nc3n2)cc1` (stereo not given), the activity change vs negative control is 17.2% (inactive).

Turning to `COc1cc(OC)cc(C(=O)O/N=C(\N)c2cccc(C)c2)c1`, the activity change vs negative control was 4.9% (inactive).

Regarding `CCOC(=O)Cn1cc(C=O)c2ccccc21`, the activity change vs negative control is 8.6% (inactive).

Consider `O=C(O)CSCc1c(F)cccc1Cl`, for which the activity change vs negative control was -3.5% (active).

Consider `O=C(NC(=S)Nc1ccccc1)c1csnn1`, for which the activity change vs negative control is 105% (inactive).

In the case of `O=c1cc(-c2ccccc2)nc2c(-c3ccccc3)c(C(F)(F)F)[nH]n12`, the activity change vs negative control was 81.1% (inactive).

For the compound `Cc1cccc(OCC(=O)NC2CCCc3ccccc32)c1C` (stereo not given), the activity change vs negative control was -10.6% (active).

Turning to `O=C(CN1CCN(Cc2ccccc2)CC1)NCc1ccccc1Cl`, the activity change vs negative control is 17.7% (inactive).

In the case of `CCOc1ccccc1NC(=S)NC(=O)c1ccco1`, the activity change vs negative control was 21.9% (inactive).

With `CCCn1c(=S)[nH]c2sc3c(c2c1=O)CCCC3`, the activity change vs negative control was 95% (inactive).

In the case of `COc1ccccc1NC(=S)NC(=O)c1ccc(-c2ccc(Cl)cc2)o1`, the activity change vs negative control is 16.7% (inactive).

As for `Cc1ccc(-c2csc3nc[nH]c(=S)c23)cc1`, the activity change vs negative control is 62.4% (inactive).

For `O=C(Nc1cccnc1)c1ccc(COc2cc(Cl)ccc2Cl)o1`, the activity change vs negative control is -5.5% (active).

In the case of `C=CCN(c1ccc(Cl)cc1)S(=O)(=O)c1cccc(C(=O)O)c1`, the activity change vs negative control was 26.2% (inactive).

`COc1ccc(N(CC(=O)NCc2cccnc2)S(=O)(=O)c2ccccc2[N+](=O)[O-])c(OC)c1`: the activity change vs negative control is 4.1% (inactive).

As for `CCCCC1(O)CC(C(F)(F)F)=NN1C(=O)COc1ccccc1` (stereo not given), the activity change vs negative control is -7.8% (active).

`COc1ccccc1C(=O)NNC(=O)C(=O)Nc1ccc(C)c(Cl)c1`: the activity change vs negative control was 148% (inactive).

On to `Cc1nn(C(=O)CNC(=O)c2ccccc2)c(C)c1C`, for which the activity change vs negative control is 46.6% (inactive).

For the compound `COC(=O)c1ccc(/C=C/c2ccc3cccc(OC)c3n2)cc1`, the activity change vs negative control is -0.2% (active).

Consider `O=C(NC(=S)N1CCN(c2ccc(C(F)(F)F)cc2[N+](=O)[O-])CC1)c1cccs1`, for which the activity change vs negative control was 30.1% (inactive).

In the case of `CCOC(=O)c1c(-c2ccccc2)csc1NC(=S)NC`, the activity change vs negative control was 42% (inactive).

For `COc1ccc(C(=O)NNC(=O)C(=O)Nc2ccc(C)cc2)cc1`, the activity change vs negative control is 36.9% (inactive).

For `O=C(NC(=S)Nc1ccccc1F)c1ccc(Br)o1`, the activity change vs negative control was 81.1% (inactive).

In the case of `O=C1CC(O)(C(F)(F)F)Oc2c1ccc1ccccc21` (stereo not given), the activity change vs negative control is 49.7% (inactive).

With `O=C(CCN1C(=O)/C(=C/c2cccs2)SC1=S)Nc1cccc(C(=O)O)c1`, the activity change vs negative control was 5.2% (inactive).

For `O=C1C(=O)N(CCN2CCOCC2)C(c2cccnc2)/C1=C(/O)c1ccc(Cl)cc1` (stereo not given), the activity change vs negative control is 6.1% (inactive).

For `Cc1cccc(Cn2c(O)c(N=NC(=S)Nc3ccccc3F)c3ccccc32)c1`, the activity change vs negative control was 5.5% (inactive).

Take `COc1ccc(C(=O)CC(=O)C(=O)Nc2ccccc2C(F)(F)F)cc1`: the activity change vs negative control was 36.8% (inactive).

With `Cc1cccc(C(=O)NNC(=S)NC(=O)c2ccccc2)c1`, the activity change vs negative control was 26.9% (inactive).

On to `CN(C)Cc1c(C(=O)N/N=C/c2ccccc2OCc2c(F)cccc2Cl)nnn1-c1nonc1N`, for which the activity change vs negative control was -0.5% (active).

For the compound `O=c1c2[nH]c3ccccc3c2nc2n1CCCS2`, the activity change vs negative control was 30.9% (inactive).

For `COc1ccccc1-n1cnc2cc(NS(=O)(=O)c3ccc(Br)cc3)ccc21`, the activity change vs negative control is -2.5% (active).

`Cc1csc(NC(=O)c2cc3c(s2)CCCC3)n1`: the activity change vs negative control was 49.2% (inactive).

As to `O=c1cc(-c2ccccc2)cc(-c2ccccc2)n1O`, the activity change vs negative control is 72.2% (inactive).

Take `CC(NC(=S)NC1CCCCC1)c1ccccc1` (stereo not given): the activity change vs negative control is 29.9% (inactive).

`O=C(Nn1c(O)c(C=C2N=c3ccccc3=N2)sc1=S)c1cccc(Cl)c1`: the activity change vs negative control was 6.4% (inactive).

As to `CCn1c(SCC(N)=O)nc2sc3c(c2c1=O)CCCC3`, the activity change vs negative control was 60.6% (inactive).

As for `COc1ccc(C(=O)CC(=O)C(=O)Nc2ccccc2OC)cc1`, the activity change vs negative control is 19.3% (inactive).

In the case of `COc1cccc(C(=O)Nc2cccc(-c3ccc(N4CCOCC4)nn3)c2)c1`, the activity change vs negative control is 5.2% (inactive).

Turning to `S=c1nc(Cc2ccc(Cl)cc2)[nH]c2ccccc12`, the activity change vs negative control is 51.9% (inactive).

For the compound `CNC(=O)CSc1nnc(-c2ccco2)n1-c1ccc(C)cc1`, the activity change vs negative control was -1.9% (active).

With `C/C(O)=C/c1nc2ccccc2[nH]c1=O`, the activity change vs negative control is -2% (active).

For `CCC1CCc2c(sc(NC(=O)C3CC=CCC3C(=O)O)c2C#N)C1` (stereo not given), the activity change vs negative control is 32.7% (inactive).

As for `COc1ccc(N2CC(C(=O)OCC(=O)Nc3ccccc3C)CC2=O)cc1` (stereo not given), the activity change vs negative control was 9% (inactive).

Regarding `O=C(CN1C(=O)S/C(=C\c2cc(Cl)c(O)c(Cl)c2)C1=O)Nc1ccccc1`, the activity change vs negative control is -7.3% (active).

For the compound `S=c1[nH]c(-c2ccccc2)cs1`, the activity change vs negative control was 85.5% (inactive).

Regarding `CN(CC(=O)Nc1nc2ccccc2s1)S(=O)(=O)c1ccc(Cl)cc1`, the activity change vs negative control is -3.4% (active).

With `NC(=O)c1cccnc1Nc1cccc([N+](=O)[O-])c1`, the activity change vs negative control was 0.5% (inactive).

As for `Nn1c(SCC(=O)Nc2ccc(OC(F)F)cc2)nnc1-c1ccco1`, the activity change vs negative control was -0.2% (active).

As for `Cn1nc(C(F)(F)F)c(-c2ccc(Br)cc2)c1NC(=O)c1cccnc1`, the activity change vs negative control is -6.8% (active).

As to `CCn1cc(C(=O)NCCN(C)C)c(=O)c2cc(F)c(N3CCN(C)CC3)cc21`, the activity change vs negative control is -0.9% (active).
